Measured values: PubChem BioAssay AID940 (Emory University Molecular Libraries Screening Center, 2007)
The whole screen tested about 260,000 compounds, of which about 2,200 (0.85%) were called active. This excerpt belongs to a sample that is enriched for actives. Unmarked numbers belong to inactive results.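 Rule for the calls: active = compounds whose cAMP rise, as percent of the full-agonist control response, exceeds 60; inactive = the rest.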

molecular target: Prostaglandin E2 receptor EP2 subtype (Homo sapiens) (UniProt P43116); assay: EP2 receptor modulators, cAMP readout, primary screen, cell-based, HTRF cAMP, PGE2 stimulation (AID 940); settings: EP2-expressing cells, cAMP HTRF FRET, PGE2 co-stimulation; at 25 µM; hits give high values;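 note: rat C6 glioma line stably carrying human EP2 under a CMV promoter; the protocol text gives 20 µM as final concentration; 100% = response of wells given 1 µM PGE2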
Sequence (P43116 whole entry, looked up): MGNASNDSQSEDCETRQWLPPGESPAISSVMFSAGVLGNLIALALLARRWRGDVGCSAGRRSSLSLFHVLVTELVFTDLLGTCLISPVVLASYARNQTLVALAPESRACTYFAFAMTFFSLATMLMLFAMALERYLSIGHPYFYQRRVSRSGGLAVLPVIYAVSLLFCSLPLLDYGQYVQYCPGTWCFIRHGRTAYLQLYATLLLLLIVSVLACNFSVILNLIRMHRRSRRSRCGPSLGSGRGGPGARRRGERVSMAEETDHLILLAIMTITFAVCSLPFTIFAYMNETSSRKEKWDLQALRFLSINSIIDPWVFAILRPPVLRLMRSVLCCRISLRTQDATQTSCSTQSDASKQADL

SMILES	induction
CC(C)Cc1nc(N2CCOCC2)c(C#N)c2c1CCC2	64% (active)
Nc1nonc1-c1nc2ccccc2n1Cc1ccc(F)cc1	28.5%
CC1CCCC(C)N1C(=O)[C@H]1C[C@@H](c2cccs2)NS(=O)(=O)N1C (some centres not stated)	-34.9%
Cc1ccc(NC(=O)CSc2nnnn2-c2ccc3c(c2)OCO3)cc1	-41.6%
COc1ccc(Cn2nnnc2CN(Cc2cc3cc(C)ccc3[nH]c2=O)C2CCCCC2)cc1	30.9%
CN(C)C(=O)CN1N=C(C(C)(C)C)Cn2c(cc3sccc32)C1=O	-24.7%
CCC(=O)OCc1c(C(F)(F)F)nn(C)c1Oc1cccc(C(F)(F)F)c1	62.3% (active)
CC1CCN(c2nc3c(c(=O)[nH]2)CCN(Cc2c(O)ccc4ccccc24)C3)CC1	-22.9%
CC(C)n1c(SCC(=O)Nc2ccccc2N2CCCCC2)nc2c1c(=O)n(C)c(=O)n2C	9.15%
CCc1nn(CC(=O)NCc2cccnc2)c(=O)c2cc3ccsc3n12	1.61%
NC(=O)C1CCN(Cc2nnnn2Cc2ccccc2)CC1	25.5%
Cc1ccc(C(=O)c2c(NC(=O)c3ccccc3)sc(C)c2C)cc1	8.95%
CC1CCCN(CC(=O)N2CCN(C(=O)CN3CCCC(C)C3)CC2)C1 (configuration not stated)	-44.2%
COc1ccc2nc(C)cc(SCC(=O)Nc3ccccc3Br)c2c1	-51.4%
COc1ccccc1NC(=O)COc1ccc(/C=C/C2=CCN(C)CC2)cc1OC	-73.1%
CN(C)CCOc1ccc(Cl)cc1C(C)(C)C	-0.86%
CC1(C)C2CCC1(C)C(OC(=O)c1ccc(O)cc1)C2 (configuration not stated)	67.5% (active)
CCc1ccccc1NC(=O)/C(=C/c1ccccc1)c1ccccc1	65.2% (active)
C/C(Cl)=C\CSc1nc(N2CCOCC2)c2c(c1C#N)CC(C)(C)OC2	67.7% (active)
CC(c1ccccc1)n1c(Br)nc2c1c(=O)n(C)c(=O)n2C (configuration not stated)	-1.23%
O=C(Cn1nc2c3ccccc3ncn2c1=O)NCc1cccs1	4.57%
CCOc1ccc(/C=N/NC(=O)C(C)Sc2ccccn2)cc1OCC (configuration not stated)	13.9%
